Source: ChEMBL document CHEMBL1157539, “Thousands of chemical starting points for antimalarial lead identification” (Nature, 2010)

tested on: Plasmodium falciparum; assay: GSK_TCMDC: Inhibition of Plasmodium falciparum 3D7 in whole red blood cells, using parasite LDH activity as an index of growth. Test compounds present at 2uM; format: functional

SMILES	Inhibition [%]
CCn1c(-c2nonc2N)nc2c(-c3cccc(NC(=O)NCc4ccccc4)c3)ncc(OCCCN)c21.O=C(O)C(F)(F)F	99
CC(=O)Nc1ccc(CN2CCc3ccc(NS(=O)(=O)c4ccc(-c5cccc(C(F)(F)F)c5)cc4)cc3CC2)s1	82
CCS(=O)(=O)c1ccc(/C(=N/OC)c2ccc[nH]2)cc1	85
COc1cccc(-c2nc(Nc3ccncc3)c3ncn(C)c3n2)c1.O=C(O)C(F)(F)F	94
Cl.Oc1cccc(Nc2ccnc3cc(-c4nccs4)ccc23)c1	98
O=[N+]([O-])c1ccc(-n2nc(-c3cccnc3)n(Cc3ccco3)c2=S)c(Cl)c1	95
COc1cc2c(cc1C(F)(F)F)N(C(=O)Nc1ccc(Br)cn1)CC2	97
O=C(O)CCSc1ncnc2[nH]cnc12	100
CCN1CCN(c2cc(C)c3cc(NC(=O)c4ccc(C(C)(C)C)cc4)ccc3n2)CC1	85
COc1ccc(NC(=O)c2ccc(-c3cccc(OCc4ccccc4)c3)cc2)cc1N1CCN(C)CC1	85
O=C(Nc1ccc(OC2CCN(CC3CC3)CC2)c(Cl)c1)c1ccc2ncccc2c1.O=C(O)C(F)(F)F	84
COc1c(C2CCN(CCCCNC(=O)C=Cc3ccccc3C(F)(F)F)CC2)ccc2c1CCCC2	96
COc1ccc(CN2CCN(CC(=O)Nc3cc(Cl)ccc3-n3cncn3)CC2)cc1F	93
O=C(NNC(=O)c1ccc(CN2CCC(c3nc4ccccc4[nH]3)CC2)cc1)Nc1ccc(Oc2ccccc2)cc1.O=C(O)C(F)(F)F	86
COc1ccc(C2CC(c3cccs3)=NN2C(=O)COc2cccc(C(C)=O)c2)cc1OC (stereo not given)	99
NC(=O)c1sc(-n2cnc3ccc(C(=O)NCCN4CCOCC4)cc32)cc1OCc1ccccc1C(F)(F)F.O=CO	81
Cc1nc(Nc2ccc(F)cc2)nc(N2CCc3ccccc3[C@@H]2C)c1C.Cl	92
Cc1cc(OCCCN2CCC(NC(=O)c3ccc(Br)cc3)C2)c2ccccc2n1 (stereo not given)	85
O=C(Nc1cccc(-c2nn3ccccc3c2-c2ccnc(Nc3cccc(F)c3)n2)c1)C1CCCCC1	85
COc1cc2ncnc(Nc3ccc(OC(F)(F)c4ccccc4)cc3)c2cc1OC.Cl	91

SMILES	Inhibition [%]
COc1ccc(/N=C(\N)Nc2ccccc2)nc1Cc1ccccc1	81
Cc1cc2c(cc1C(F)(F)F)N(C(=O)Nc1ccc(C(=O)NCCN3CCCC3)cc1)CC2	100
N#Cc1cc(N(CCCOc2cccc(OC(F)(F)F)c2)Cc2ccccc2C(F)(F)F)ccc1C(F)(F)F	94
COc1cccc(-c2cc3c(NCc4ccncc4)nccc3s2)c1	87
O=C(Nc1cccc(Cl)c1)c1cc2ccccc2cc1O	97
COc1cc(Cc2cnc(N)nc2N)ccc1OCc1csc(-c2ccc(Cl)cc2)n1	93
CC(C)C(=O)NC(NC(=S)Nc1ccc(Br)cc1)C(Cl)(Cl)Cl (stereo not given)	93
COc1ccc(CNC(=O)Nc2cccc(-c3csc(NC(=N)N)n3)c2)cc1	80
O=C(O)C(F)(F)F.Oc1ccc(CNCC2CCN(CC3CCCCC3)CC2)cc1	82
N=C1SC(=Cc2cn[nH]c2-c2ccc(F)cc2)C(=O)N1c1nccs1	91
COc1ccc2c(c1)C(C)(CCCN(C)C)C(=O)N2C.O=C(O)C(=O)O (stereo not given)	93
CO/N=C(\C)c1ccc2c(c1)CCN(CCC1CCC(NC(=O)c3cccc(-c4noc(C)n4)c3)CC1)CC2.Cl (stereo not given)	90
CNC(=O)c1ccc(/C=C/C(=O)N2CCc3ccc(-c4ccccc4)cc3C2c2cccc(C(F)(F)F)c2)cc1 (stereo not given)	91
C=CCOc1cc(Cc2cnc(N)nc2N)cc(OC)c1OC.Cl	81
COc1ccc(Cl)cc1N1CCN(CCCNC(=O)c2ccc(-c3nc4c(C)cccc4[nH]3)s2)CC1	98
Nc1[nH]c2ccccc2c(=O)c1-c1nc2ccccc2s1	97
CN1CCC(N2CCN(C(=O)c3cccc(-c4cccc(-c5nc6ccccc6[nH]5)c4)c3)CC2)CC1	100
S=C(Nc1ccc(Cl)cc1)Nc1ccc(Nc2ccccc2)cc1	84
CCN(CC)CCCN(C(=O)Nc1cc(F)cc(F)c1)c1nc(-c2ccc(F)cc2)cs1	82
CN(C)Cc1ccc(CNC2CCN(Cc3ccccc3Cl)CC2)cc1.O=C(O)C(F)(F)F	82
